Compounds without any hit were thinned out: in the full panel of roughly 83,000, 20% have a hit.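 The endpoint reported here, percent growth, reads 100 for growth as untreated, 0 for no net growth and -100 for all cells dead.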 Unmarked numbers belong to inactive results. Activity calls are given as the source filed them. The calls were made as follows: active = growth percent below 10; inactive = the rest.
How the values were obtained:
Assay in all cases: NCI-60 one-dose screen, 48 h (100 = growth as untreated, 0 = no growth, -100 = all killed)
Settings in all cases: 10 µM unless noted
[1] = system: RPMI-8226 leukemia
[2] = system: OVCAR-8 ovarian
[3] = system: OVCAR-5 ovarian
[4] = system: OVCAR-4 ovarian
[5] = system: SK-OV-3 ovarian
[6] = system: IGROV1 ovarian
[7] = system: OVCAR-3 ovarian
[8] = system: HS 578T breast
[9] = system: NCI/ADR-RES ovarian
[10] = system: BT-549 breast
[11] = system: MDA-MB-435 melanoma
[12] = system: SW-620 colon
[13] = system: MCF7 breast
[14] = system: HCT-116 colon
[15] = system: HCC-2998 colon
[16] = system: KM12 colon
[17] = system: T-47D breast

Structure (SMILES)	growth [1]	growth [2]	growth [3]	growth [4]	growth [5]	growth [6]	growth [7]	growth [8]	growth [9]	growth [10]	growth [11]	growth [12]	growth [13]	growth [14]	growth [15]	growth [16]	growth [17] [%]
Cc1cc(Cl)nc(N(CCCNc2ccnc3cc(Cl)ccc23)Cc2ccccn2)n1	1.09% (active)	33.8%	56%	41.4%	65%	44.1%	62.8%	78.6%	32.2%	54%	52.7%	53.3%	32.9%	14.9%	74.2%	48%	
COc1cc(-c2cc(-c3ccc(Nc4nc(Nc5ccccc5)nc(Nc5ccc(Cl)cc5)n4)cc3)nc(N)n2)cc(OC)c1OC	40.1%	60.1%	70%	49.9%	113%	39.2%	63.8%		50.9%	71.1%	63.5%	87.2%	35.5%	34.9%	58.2%	52.4%	
COC(=O)c1ccc(CSc2nnc(-c3ccncc3)o2)cc1	102%	101%	104%	99.5%	102%	98.9%	112%	107%	104%	104%	106%	108%	96.6%	97.6%	110%	109%	
c1ccc2c(c1)ncn2-c1nc2ccccc2n2c1nc1ccccc12	81.7%	80.5%	81%		69.2%	51.4%	89.6%	83.8%	87%	91.6%	102%	78.4%	7.93% (active)	67.2%	20.5%	47.7%	
Clc1cnc(Nc2ccc(OCCN3CCCC3)cc2)nc1NCc1ccco1	6.95% (active)	20.2%	8.69% (active)	51.6%	57.8%	15.7%	28.8%	31.4%	18.5%	45.7%	34.5%	6.11% (active)	-0.965% (active)	7.55% (active)	59.1%	4.56% (active)	
O=c1[nH]c(=O)n(C2CC(O)C(CO)O2)cc1CO (centres undefined)	98.9%	99.9%	29.7%	107%	107%	124%	113%		4.34% (active)	82.1%	99%	96.6%	65.4%	91.4%		103%	87.7
O=[N+]([O-])c1cccc(/C=C/c2ccccn2)c1	51.7%	86.2%	96.2%	70.5%	94%	86.7%	59.4%		81.2%	64.8%	98.4%	47.7%	7.24% (active)	39.6%	62.2%	65.9%	37.9
CCCc1nc2ccccn2c1Nc1ccc(C(=O)NO)cc1	76.3%	78%	93.7%	91.1%	80.9%	111%	99.1%	94.6%	84.6%	98.1%	90.2%	86.3%	79.6%	85.4%	91.4%	97.1%	
Cc1ccc(S(=O)(=O)Nc2sccc2-c2nc(-c3ccccc3)no2)cc1	84.2%	89.4%	85.8%	95.1%	89.1%	87.9%	92.2%	97%	99.2%	92.5%	95.6%	97%	93.1%	85.9%	97.8%	90.1%	
CC1=CC(=O)C(C(C)C)=CC1=Nc1cc(Br)c(O)c(Br)c1	-8.71% (active)	31.1%	29.4%	37.2%	19.6%	22.9%	-9.25% (active)		-22.9% (active)	26.4%	-11.7% (active)	27.3%	23.2%	1.14% (active)	-43.5% (active)	-1.83% (active)	
N#Cc1cccc(-c2nc3ccccn3c2NCCN2CCOCC2)c1		90.7%	94.4%	30%	86.3%	97.8%	96.9%	96.2%	98.2%	93.3%	102%	95.5%	90.4%	89.9%	96.1%	88.6%	
Cc1ccc(O)c(C(=O)c2ccccc2Cl)c1	112%		85%	91.9%	112%	102%	118%		89%	93.8%	93.2%	98.4%	101%	99%	56.2%	116%	108
Cn1ncc2c(Nc3ccc(Br)cc3)nc(Nc3ccc(Br)cc3)nc21	23.2%	59.6%		51.9%	78.1%	48.9%	68.2%		21.5%	62.5%	33.5%	52.7%	3.89% (active)	37%		37.1%	29.1
Clc1ccc2c(NCCCN3CCN(c4nc(-n5ccnc5)nc5ccccc45)CC3)ccnc2c1	-48.6% (active)	84.2%		64.9%	109%	86.5%	90.5%	85.5%	90.7%	67.6%	71.2%		-29.3% (active)	72.8%	95.7%	87.8%	
CC(C)n1nc(C#Cc2cccc(O)c2)c2c(N)ncnc21	-46.9% (active)	-36.4% (active)		-15% (active)	-62.6% (active)	-68.8% (active)	-19.6% (active)	-28.8% (active)	-29.2% (active)	-65.4% (active)	-25.8% (active)	0.77% (active)	0.624% (active)	-63.8% (active)	-2.82% (active)	-7.5% (active)	
CC(C)n1nc(C#Cc2cccc(NC(=O)c3cccc(C(F)(F)F)c3)c2)c2c(N)ncnc21		-12.7% (active)	-27.5% (active)	11.4%	-51.6% (active)	-61.6% (active)	1.38% (active)	-31.2% (active)	-13% (active)	9.72% (active)	2.12% (active)	1.28% (active)	14.4%	-50.6% (active)	2.89% (active)	3.28% (active)	
O=S(=O)(NCCNc1cc(-c2c(-c3cccc(O)c3)nc3sccn23)ccn1)c1ccc(Br)cc1	38.1%	47.5%		43.1%	73.7%	47.4%	60.3%	59.1%	80.4%	55.2%	26.1%	76.8%	37.4%	47.9%	95.3%	51.3%	
C=C1c2c(C)nn(-c3ccc(NC(C)=O)cc3)c2N(C)C23CC1C1(C)c4c(C)nn(-c5ccc(NC(C)=O)cc5)c4N(C)C(C)(CC12)C3 (centres undefined)	-50.5% (active)		78.1%	35%	48.5%	64.8%	34.3%	62.6%	43.4%	44%	30.6%	27.9%	9.67% (active)	13.4%	44.7%	23.6%	
CCCCOc1ccc(NC(=O)n2nc(N=NN(C)C)c3ccc(Cl)cc32)cc1	92.7%	105%		96.6%	86%	82.8%	104%	93.6%	98.3%	98.8%	106%	106%	85.2%	91.3%	113%	110%	
